A short description of assay [1]: qHTS RealTime-Glo MT Cell Viability Assay in HEK293 cells - 16 hour (AID 1224872). Further: nearly all actives have a fitted effect of over 50% in size. Further: potency means the concentration at half of the fitted maximal effect. In short, it runs like this: (§1)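 Assay medium contained NanoLuc luciferase plus cell-permeant prosubstrate, added with HEK293 cells at 600 cells/well. After 5 h at 37 C/5% CO2 compounds were added; plates stayed at 37 C for 40 h with serial luminescence reads.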
A general note: Quantitative high-throughput screening tests each substance at several concentrations.

Assay [2] can be described thus: qHTS RealTime-Glo MT Cell Viability Assay in HepG2 cells - 8 hour (AID 1224873). Further: nearly all actives have a fitted effect of over 55% in size. Further: potency means the concentration at half of the fitted maximal effect. An outline of the steps: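 HepG2 cells (600/well) mixed with RealTime-Glo MT reagent, settled 5 h at 37 C/5% CO2 before compound addition. Nonlytic NanoLuc luminescence from viable-cell prosubstrate reduction read repeatedly during 40 h treatment at 37 C.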
Assay [3] can be described thus: qHTS RealTime-Glo MT Cell Viability Assay in HEK293 cells - 40 hour (AID 1224874). Further: nearly all actives have a fitted effect of over 50% in size. Further: potency means the concentration at half of the fitted maximal effect. Particulars: RealTime-Glo luminescence; max response: stronger effect = lower value. An outline of the steps: (§2)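 HEK293 + NanoLuc + prosubstrate, 600 cells/well; 5 h, 37 C/5% CO2; compound 23 nL in DMSO by pintool; 37 C; luminescence read at 0, 8, 16, 24, 32 and 40 h time points.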
The nature of assay [4]: A CellTox Green Cytotoxicity Assay to monitor cytotoxicity in HEK293 cells - 24 hour (AID 1224875). Further: nearly all actives have a fitted effect of over 45% in size. Further: potency means the concentration at half of the fitted maximal effect. An outline of the steps: (§3)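 Tox21 screen in HEK293: membrane-impermeant cyanine dye fluoresces on binding dead-cell DNA; compound pinned 5 h post-seeding, plates held at 37 C, signal read repeatedly through 40 h.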
Assay [5] in a line: A CellTox Green Cytotoxicity Assay to monitor cytotoxicity in HepG2 cells - 40 hour (AID 1224879). Further: nearly all actives have a fitted effect of over 40% in size. Further: potency means the concentration at half of the fitted maximal effect. In short, it runs like this:
(§4)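 Measurements at 0, 8, 16, 24, 32 and 40 h of treatment captured CellTox Green fluorescence in HepG2 cells that had been co-plated with reagent and preincubated 5 h at 37 C/5% CO2.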

Assay [6] in a line: qHTS RealTime-Glo MT Cell Viability Assay in HEK293 cells - 0 hour (AID 1224880). Further: top concentration of the series differs between compounds; nearly all actives have a fitted effect of over 45% in size. An outline of the steps: as §2
Assay [7] can be described thus: A CellTox Green Cytotoxicity Assay to monitor cytotoxicity in HepG2 cells - 0 hour (AID 1224882). Further: nearly all actives have a fitted effect of over 35% in size. In short, it runs like this: as §4
A short description of assay [8]: A CellTox Green Cytotoxicity Assay to monitor cytotoxicity in HepG2 cells - 32 hour (AID 1224883). Further: nearly all actives have a fitted effect of over 50% in size. Further: potency means the concentration at half of the fitted maximal effect. An outline of the steps: as §4
Assay [9] is described as follows: A CellTox Green Cytotoxicity Assay to monitor cytotoxicity in HEK293 cells - 8 hour (AID 1224884). Further: nearly all actives have a fitted effect of over 35% in size. Further: potency means the concentration at half of the fitted maximal effect. An outline of the steps: as §3
The nature of assay [10]: qHTS RealTime-Glo MT Cell Viability Assay in HepG2 cells - 16 hour (AID 1224885). Further: nearly all actives have a fitted effect of over 50% in size. Further: potency means the concentration at half of the fitted maximal effect. An outline of the steps:
(§5)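 qHTS, HepG2, 600 cells/well, RealTime-Glo (NanoLuc + prosubstrate) added with cells; 5 h preincubation; DMSO compound addition; 37 C; luminescence at 0/8/16/24/32/40 h.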

Assay [11] in a line: qHTS RealTime-Glo MT Cell Viability Assay in HEK293 cells - 24 hour (AID 1224886). Further: nearly all actives have a fitted effect of over 50% in size. Further: potency means the concentration at half of the fitted maximal effect. In short, it runs like this:
as §1

Assay [12] is described as follows: A CellTox Green Cytotoxicity Assay to monitor cytotoxicity in HEK293 cells - 16 hour (AID 1224888). Further: nearly all actives have a fitted effect of over 35% in size. Further: potency means the concentration at half of the fitted maximal effect. An outline of the steps: as §3
A short description of assay [13]: qHTS RealTime-Glo MT Cell Viability Assay in HepG2 cells - 0 hour (AID 1224889). Further: nearly all actives have a fitted effect of over 50% in size. In short, it runs like this:
as §5

The nature of assay [14]: A CellTox Green Cytotoxicity Assay to monitor cytotoxicity in HepG2 cells - 8 hour (AID 1224890). Further: nearly all actives have a fitted effect of over 45% in size. Further: potency means the concentration at half of the fitted maximal effect. An outline of the steps:
as §4

A short description of assay [15]: qHTS assay to identify small molecule antagonists of the estrogen receptor alpha (ER-alpha) signaling pathway using the BG1 cell line in the presence of 0.1 nM 17-beta-estradiol - cell viability counter screen (AID 1259241). Further: nearly all actives have a fitted effect of over 40% in size. Further: potency means the concentration at half of the fitted maximal effect. An outline of the steps:
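Cytotoxicity counter-screen: live-cell protease activity measured by fluorescence (30 min reagent step) in the same wells. Cells were VM7Luc4E2 with endogenous ER-alpha and ERE-driven luciferase, treated 22 hr at 37C alongside 0.1 nM 17beta-estradiol final.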

The nature of assay [16]: A CellTox Green Cytotoxicity Assay to monitor cytotoxicity in HepG2 cells - 16 hour (AID 1224876). Further: nearly all actives have a fitted effect of over 45% in size. Further: potency means the concentration at half of the fitted maximal effect. In short, it runs like this: as §4
Assay [17] is described as follows: qHTS RealTime-Glo MT Cell Viability Assay in HepG2 cells - 32 hour (AID 1224877). Further: nearly all actives have a fitted effect of over 55% in size. Further: potency means the concentration at half of the fitted maximal effect. An outline of the steps:
as §5

A short description of assay [18]: A CellTox Green Cytotoxicity Assay to monitor cytotoxicity in HepG2 cells - 24 hour (AID 1224878). Further: nearly all actives have a fitted effect of over 45% in size. Further: potency means the concentration at half of the fitted maximal effect. An outline of the steps:
as §4

Assay [19] in a line: A CellTox Green Cytotoxicity Assay to monitor cytotoxicity in HEK293 cells - 32 hour (AID 1224881). Further: nearly all actives have a fitted effect of over 40% in size. Further: potency means the concentration at half of the fitted maximal effect. An outline of the steps: as §3
A short description of assay [20]: qHTS RealTime-Glo MT Cell Viability Assay in HEK293 cells - 8 hour (AID 1224887). Further: nearly all actives have a fitted effect of over 50% in size. Further: potency means the concentration at half of the fitted maximal effect. An outline of the steps: as §2

A number with no mark means an inactive call. Records with an inconclusive call do not appear. Active and inactive are the calls of the source. The call rests on the fitted dose curve; in most records, active means well fitted curve in the direction sought with a large enough effect in the repeat runs; inconclusive means weak or mixed curves; inactive means no such curve, though single readings can be large; an effect the other way counts as inactive or inconclusive.

Consider 13 compounds from PubChem BioAssay (Tox21).
On the % scale 0 is the no-effect control and ±100 the full control effect.

Turning to `O=C(Oc1cccc2cccnc12)c1ccccc1`, the Potency result in assay [1], in assay [2], in assay [4], in assay [6], in [7] and in assay [9] was “inactive” in each case. Moreover, the Potency entry in assay [10], in [11], in assay [12], in assay [13], in [14] and in [15] was “inactive” in each case. For the same compound, the max response in assay [3] is -33.8%. The results for the Potency in assay [5] and in [8] were 0.477 µM (active) and 0.338 µM (active), respectively.
`ON=C1CCCC1`: the Potency in assay [1] and in [11] was 22.6 µM (active) throughout. Besides, the Potency result in assay [2], in assay [4], in [16], in [17], in [18] and in assay [5] was “inactive” each time. Moreover, the Potency entry in assay [6], in assay [19], in [7], in assay [8], in assay [9] and in assay [10] was “inactive” throughout. The Potency result in [12], in assay [13], in assay [14] and in [15] was “inactive” in each case.
For the compound `C[n+]1ccn(Cc2ccccc2)c1`, the Potency result in [1], in assay [2], in assay [4], in [16], in assay [17] and in assay [18] was “inactive” throughout. Moreover, the Potency entry in assay [5], in [6], in assay [19], in assay [7], in assay [9] and in assay [10] was “inactive” in each case. Further, the Potency entry in [11], in [20], in assay [12], in assay [13], in [14] and in assay [15] was “inactive” throughout.
Turning to `CN(C)c1ccc(SC#N)cc1`, the Potency result in assay [1], in [2], in assay [4], in assay [16], in assay [17] and in [18] was “inactive” each time. The Potency result in assay [5], in assay [6], in assay [19], in assay [7], in [8] and in assay [9] was “inactive” throughout. Further, the Potency entry in assay [10], in assay [11], in [20], in assay [12], in assay [13] and in assay [14] was “inactive” each time. Also, the Potency entry in assay [15] was “inactive”.
As to `O=C1CCCCCN1SSN1CCCCCC1=O`, the Potency result in [1], in assay [2], in [4], in [16], in [6] and in [7] was “inactive” throughout. Besides, the Potency entry in assay [9], in assay [11], in assay [20], in assay [12], in assay [13] and in assay [14] was “inactive” throughout. The Potency entry in assay [15] is “inactive”. Besides, the max response in assay [3] was -12.6%. In addition, the Potency in assay [5] was 54.9 µM (active).
Take `NNC(=O)c1cccc(C(=O)NN)c1`: the Potency result in assay [1], in [2], in assay [4], in assay [16], in assay [17] and in assay [18] was “inactive” in each case. The Potency result in [5], in [6], in assay [19], in assay [7], in [8] and in assay [9] was “inactive” each time. Also, the Potency result in assay [10], in assay [11], in assay [20], in assay [12], in [14] and in [15] was “inactive” each time.
In the case of `O=c1[nH]sc2ccccc12`, the Potency in assay [1] is 38.9 µM (active); in assay [2], 34.7 µM (active); in assay [3], 30.9 µM (active); in [16] it was 34.7 µM (active); in [17], 21.9 µM (active); in assay [18] it was 38.9 µM (active). For the same compound, the Potency in [5] is 21.9 µM (active); in assay [19], 54.9 µM (active); in [8], 34.7 µM (active); in assay [10], 21.9 µM (active); in assay [11] it was 38.9 µM (active); in [20], 49 µM (active). Moreover, the values for the Potency in assay [14] and in assay [15] were 49 µM (active) and 61.1 µM (active), respectively. For the same compound, the Potency result in [6], in [7] and in assay [13] was “inactive” each time.
In the case of `Cc1cc(O)c(C(C)(C)C)cc1Sc1cc(C(C)(C)C)c(O)cc1C`, the Potency in [1] is 24.5 µM (active); in assay [2] it was 43.6 µM (active); in assay [3], 21.8 µM (active); in [4] it was 48.9 µM (active); in [17], 48.9 µM (active); in assay [18], 54.8 µM (active). Further, the Potency in assay [5] was 48.9 µM (active); in assay [19] it was 54.8 µM (active); in assay [10] it was 48.9 µM (active); in assay [11], 21.8 µM (active); in assay [20], 24.5 µM (active). The Potency entry in assay [6], in assay [7], in assay [9], in assay [12], in assay [13] and in assay [14] was “inactive” each time.
With `Nc1c(Cl)cc(Cl)cc1Cl`, the Potency entry in assay [1], in assay [2], in [16], in assay [17], in [18] and in [6] was “inactive” throughout. Further, the Potency result in assay [7], in [10], in [11], in [13], in [14] and in [15] was “inactive” each time. In [3], the max response was -15.4%. The Potency in [9] and in assay [12] was 21.6 µM (active) throughout.
Regarding `COc1c(C)c2c(c(O)c1C/C=C(\C)CCC(=O)O)C(=O)OC2`, the Potency entry in [1], in [2], in assay [4], in assay [16], in [17] and in [18] was “inactive” throughout. Further, the Potency entry in assay [5], in assay [6], in [19], in [7], in assay [10] and in assay [11] was “inactive” in each case. The Potency result in assay [20], in assay [12], in assay [13], in assay [14] and in assay [15] was “inactive” in each case.
As for `CCCCN(CCCC)c1ccc(C(=O)c2ccccc2C(=O)O)c(O)c1`, the Potency result in assay [1], in assay [2], in assay [16], in assay [17], in assay [6] and in assay [7] was “inactive” throughout. The Potency result in assay [10], in assay [11], in assay [20] and in assay [14] was “inactive” each time. Further, the max response in assay [3] was -24.6%.
Regarding `O=c1cccccc1O`, the Potency entry in assay [1], in assay [2], in assay [4], in assay [16], in [17] and in [18] was “inactive” throughout. Further, the Potency entry in assay [5], in assay [6], in assay [19], in [7], in [8] and in [10] was “inactive” throughout. Besides, the Potency result in [20], in assay [12], in assay [13], in assay [14] and in assay [15] was “inactive” throughout.
Take `CC(=O)N1CCN(c2ccc(OC[C@H]3CO[C@](Cn4ccnc4)(c4ccc(Cl)cc4Cl)O3)cc2)CC1`: the Potency in assay [1] was 21.9 µM (active); in assay [2] it was 49 µM (active); in assay [3] it was 21.9 µM (active); in assay [4], 43.6 µM (active); in assay [17], 49 µM (active); in [5], 54.9 µM (active). Further, the Potency in [19] is 49 µM (active); in [8] it was 49 µM (active); in assay [10], 49 µM (active); in assay [11], 21.9 µM (active); in assay [12], 49 µM (active). For the same compound, the Potency result in assay [7] and in assay [14] was “inactive” throughout.
